Compounds with a hit are over-represented: about 2.4% of the library has one in this group of screens.
Cruzain noTriton = inhibitors of Trypanosoma cruzi cruzain without detergent. purified cruzain, Z-FR-AMC fluorescence, no detergent. P25779. hit rate 2.3% among 200,000. Potency, µM, most hits filed as inhibitors. AID 1476; further: nearly all actives have a fitted effect of over 40% in size
Target sequence (P25779 123-467 limits assumed): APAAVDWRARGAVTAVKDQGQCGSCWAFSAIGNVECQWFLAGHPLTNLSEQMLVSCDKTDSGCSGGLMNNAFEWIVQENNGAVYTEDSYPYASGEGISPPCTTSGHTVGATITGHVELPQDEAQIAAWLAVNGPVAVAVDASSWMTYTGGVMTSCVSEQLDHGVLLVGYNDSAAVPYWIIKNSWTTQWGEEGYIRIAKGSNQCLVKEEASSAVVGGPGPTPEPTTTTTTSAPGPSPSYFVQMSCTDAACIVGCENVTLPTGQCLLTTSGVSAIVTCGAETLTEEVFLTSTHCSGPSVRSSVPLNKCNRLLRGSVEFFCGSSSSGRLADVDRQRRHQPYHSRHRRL
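Detergent-free condition (0.00005% Triton X-100) in acetate buffer pH 5.5 with DTT. 1.5 nM enzyme and compound were pre-mixed 15 min, then 2 uM Z-FR-AMC substrate added; reaction progress from fluorescence change between first and third reads (60 s).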
Cruzain inh Det = cruzain (T. cruzi) inhibition with detergent | P25779 | purified cruzain, Z-FR-AMC fluorescence, 0.01% Triton | Potency, µM, actives largely listed as inhibitors | hit rate 0.43% among 200,000; further: nearly all actives have a fitted effect of over 40% in size
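Cysteine protease activity tested under reducing, mildly acidic conditions (100 mM sodium acetate pH 5.5, 5 mM DTT) plus 0.01% Triton X-100. Cruzain 1.5 nM; substrate Z-FR-AMC 2 uM; 15 min compound preincubation at room temperature.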
Numbers stand for hits; n = inactive; u = inconclusive. The call rests on the fitted dose curve; in most records, active means well fitted curve in the direction sought with a large enough effect; inconclusive means small, poorly fitted or top-dose-only effect, or another doubt; inactive means no such curve, though single readings can be large; an effect the other way counts as inactive or inconclusive.

SMILES	Cruzain noTriton	Cruzain inh Det
O=C(COC(=O)c1ccc(-c2ccc([N+](=O)[O-])cc2)o1)NC(=O)NC12CC3CC(CC(C3)C1)C2	25.1µM	n
CCc1nc2cccnc2n1-c1ccc(CC(=O)Nc2ccc(C)cc2)cc1	n	n
CCS(=O)(=O)c1cccc(C(=O)Nc2ccc(-c3nc4ccccc4s3)c(O)c2)c1	n	n
O=C(N/N=C/C=C/c1ccco1)c1cccnc1	n	n
Fc1cccc(Cl)c1Cn1c(-c2cccs2)nc2ccccc21	n	n
Cc1ccc2oc(-c3ccccc3C(=O)O)cc(=O)c2c1	n	n
CCOc1ccccc1CNC(=O)c1ccc2c(c1)nc1n2CCCCC1	n	n
Cc1cccc(NS(=O)(=O)c2ccc3c(c2)Cc2cc(S(=O)(=O)Nc4cccc(C)c4C)ccc2-3)c1C	4µM	n
Cc1nn(-c2nc3ccccc3s2)c(N)c1-c1ccccc1	u	n
CN(CC(=O)Nc1ccc(C#N)cc1)Cc1ccc(Cl)cc1	n	n
O=C(CS(=O)(=O)c1cccc2nsnc12)Nc1ccccc1	n	n
O=c1oc2cc(OCc3ccc([N+](=O)[O-])cc3)ccc2c2c1CCCC2	13µM	n
Cc1cc(C)cc(-n2c(SCC(=O)N3CCC(C)CC3)nc3c([nH]c4ccccc43)c2=O)c1	n	n
CCC(C)Sc1nc2c(cnn2-c2ccccc2)c(=O)[nH]1 (configuration not stated)	n	n
Cc1cccc(N(C)S(=O)(=O)c2nnc(NC(=O)C(C)Oc3ccccc3)s2)c1 (configuration not stated)	n	n
Cc1ccc(S(=O)(=O)Nc2cc3c(C(=O)OCc4ccccc4)c(C)oc3c3ccccc23)c(C)c1	5µM	n
CCn1nnc(NC(=O)c2ccc(-c3ccc(Cl)cc3)o2)n1	n	n
COc1ccc(C(=O)NCc2ccc3c(c2)CCN3C(=O)c2ccccc2)cc1	n	n
CCc1ccc(-n2nc(C)c3c(C(=O)Nc4cc(OC)cc(OC)c4)cc(C)nc32)cc1	n	n
CCC1CN(C(=O)N2CCC(C(=O)NCc3cccc(C)c3)CC2)c2ccccc2O1 (configuration not stated)	n	n
CC1=C(c2ccc(Cl)cc2)S(=O)(=O)N=C1N1CCN(c2cccc(C(F)(F)F)c2)CC1	n	n
O=C(Nc1nc(-c2ccccc2)cs1)c1ccc2c(c1)S(=O)(=O)c1ccccc1C2=O	u	n
CCNC(=O)c1ccc2nc(Cc3ccccc3)oc2c1	n	n
COc1ccc(-c2cccc(-c3cc(=O)oc4ccc(C(C)(C)C)cc34)c2)cc1	35µM	n
Cc1ccc2c(c1)C(CCN)C(=O)N2Cc1ccccc1 (configuration not stated)	n	n
SMILES	Cruzain noTriton	Cruzain inh Det
Cc1cc(-c2csc(NC(=O)c3ccc(C#N)cc3)n2)c(C)n1Cc1ccco1	7.9µM	n
Cc1cc(C)cc(NS(=O)(=O)c2ccc(-c3cc(C)no3)cc2)c1	n	n
CCOC(=O)c1cc(-c2ccc(F)cc2)n(CCC(=O)NC2CCC(C)CC2)c1C (configuration not stated)	n	n
O=C(COC(=O)CSc1cccc2cccc(Cl)c12)Nc1ncc(C(F)(F)F)cc1Cl	25µM	u
COc1cc(NS(=O)(=O)c2c(C(=O)N3CCCCC3)c(C)n(C)c2C)cc(OC)c1OC	n	n
CC(=O)N1CCCc2cc(S(=O)(=O)NCc3ccc(OC(C)C)cc3)ccc21	n	n
Cc1ccccc1OCC(=O)NCCC(=O)O	n	n
CCOC(=O)c1c(Nc2ccc(O)cc2)nnc(-c2ccccc2)c1-c1ccccc1	n	n
CC(=O)c1ccc(NC2=NS(=O)(=O)c3ccccc32)cc1	n	n
Cc1cnc2c(c1SCC(=O)NCc1ccccc1Cl)c(=O)n(C)c(=O)n2C	n	n
Cc1cc(-c2csc(N)n2)c(C)n1CCC(C)C	25µM	n
N#Cc1nc(-c2ccco2)oc1N1CCN(C(c2ccccc2)c2ccccc2)CC1	u	n
Cc1cc(C)c(Nc2cc(S(=O)(=O)O)c(N)c3c2C(=O)c2ccccc2C3=O)c(C)c1	u	25µM
N#CC1(Cc2ccccc2)c2ccccc2C=CN1C(=O)c1ccccc1 (configuration not stated)	n	n
COc1cccc(C(=O)N(Cc2ccco2)c2ccccn2)c1	n	n
Cc1nc(NC(=O)c2ccccc2)sc1-c1csc(Nc2ccc(F)cc2)n1	16µM	n
CCOc1ccc(N2C(=O)CC(Sc3nc(-c4cccs4)cc(C(F)(F)F)c3C#N)C2=O)cc1 (configuration not stated)	13µM	n
CC12CCC(C(=O)N(CSC(=S)N/N=C\c3ccccc3O)C1=O)C2(C)C (configuration not stated)	u	n
COc1ccc(-n2c(-c3ccc(Cl)cc3)cc3c2CC(C)(C)CC3=O)c(OC)c1	n	n
Cc1cc(C(=O)CSc2nnc(-c3ccc(F)cc3)o2)c(C)n1CC1CCCO1 (configuration not stated)	n	n
CC1=C(SCCC#N)S/C(=C2\SC(C)=C(SCCC#N)S2)S1	25µM	n
O=C(/C=C/c1ccc(Cl)c([N+](=O)[O-])c1)Nc1ccc(NC(=O)c2ccco2)cc1	u	n
CC(C)(C)NC(=O)COC(=O)CNC(=O)c1cc(Cl)cc([N+](=O)[O-])c1	20µM	25µM
CSCCC(NC(=O)C12CC3CC(CC(C3)C1)C2)C(=O)OCC(=O)c1ccc(C)cc1 (configuration not stated)	n	n
CCN(C(=O)c1cn(CC(C)C)c(=O)c2cc(OC)c(OC)cc12)c1cc(OC)ccc1OC	n	n
SMILES	Cruzain noTriton	Cruzain inh Det
C=CCn1c(C)cc(-c2csc(N)n2)c1C	u	n
Nc1c(C(=O)NCCc2ccccc2)nnn1CC(=O)Nc1ccc(Cl)cc1	25.1µM	n
O=C(Cn1c(=O)c2ccccc2n(CC(=O)Nc2ccc(Cl)cc2)c1=O)NCCc1ccccc1	12.6µM	n
COc1cccc(NC(=O)Cn2c(=O)n(Cc3ccc(C(=O)NCc4ccc5c(c4)OCO5)cc3)c(=O)c3ccccc32)c1	12.6µM	n
CC1(C)Cc2c(C#N)c(N3CCN(C(=O)c4ccccc4Cl)CC3)nc(-c3ccco3)c2CS1	u	11.2µM
O=[N+]([O-])c1ccc(S(=O)(=O)NCc2nc3cccnc3n2Cc2ccccc2Cl)cc1	n	n
O=C(c1ccco1)[C@@H]1[C@@H]2C(=O)N(c3ccc(Br)cc3)C(=O)[C@@H]2C2c3ccccc3C=CN21 (some centres not stated)	13µM	n
O=C(NNC(=O)c1ccccc1Br)c1cccc(Cl)c1	n	n
CCC(=O)N1CCc2cc(Br)cc(S(=O)(=O)N3CCC(C(=O)N(CC)CC)CC3)c21	n	n
Clc1ccc(C2=Nn3c(nnc3-c3cccs3)SC2)cc1	7.94µM	n
COc1ccc(C2=Nn3c(nc4sc(C(=O)Nc5cccc(C)c5)c(C)c4c3=O)SC2)cc1	n	n
Cn1c(=O)c(-c2ccc(Cl)cc2)nc2cncnc21	n	n
COc1ccc(C(=O)Nc2nc(-c3ccc([N+](=O)[O-])cc3)c(-c3ccc(OC)cc3)s2)cc1	10µM	n
COc1ccc2c(c1)C(=O)[C@H](OC(=O)N[C@H](C)C1CCCCC1)[C@@H](c1ccc(OC)c(Br)c1)O2	n	n
C=CCn1c(SCC(=O)N2CCCC2)nc2scc(-c3cccs3)c2c1=O	n	n
CCCCCn1c(CNC(=O)c2cccs2)nc2ccccc21	n	n
CS(=O)(=O)N1CCC2(CC1)CN(C(=O)Nc1ccccc1)C2	n	n
Cc1noc(C)c1CSc1nc2ccccc2c(=O)n1-c1ccc(Cl)cc1	20µM	n

Compound activity (PubChem BioAssay)
